This is part of a sample that, as a whole, favours compounds with a hit. Of some 83,000 tested, about 20% had one in any assay.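 48-hour exposure, single concentration, 96-well plates; percent growth endpoint where 0 means no net growth. Active: below 10.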 Calls of active or inactive are those of the source.
Tests used:
Experiment in all cases: NCI-60 one-dose screen, 48 h (100 = growth as untreated, 0 = no growth, -100 = all killed)
Settings in all cases: 10 µM unless noted
SR leukemia = test system: SR leukemia
RPMI-8226 leukemia = test system: RPMI-8226 leukemia
OVCAR-8 ovarian = test system: OVCAR-8 ovarian
OVCAR-5 ovarian = test system: OVCAR-5 ovarian
OVCAR-4 ovarian = test system: OVCAR-4 ovarian
SK-OV-3 ovarian = test system: SK-OV-3 ovarian
IGROV1 ovarian = test system: IGROV1 ovarian
OVCAR-3 ovarian = test system: OVCAR-3 ovarian
HS 578T breast = test system: HS 578T breast
NCI/ADR-RES ovarian = test system: NCI/ADR-RES ovarian
T-47D breast = test system: T-47D breast
BT-549 breast = test system: BT-549 breast
MDA-MB-435 melanoma = test system: MDA-MB-435 melanoma
SW-620 colon = test system: SW-620 colon
MCF7 breast = test system: MCF7 breast
HCT-116 colon = test system: HCT-116 colon
HCC-2998 colon = test system: HCC-2998 colon
KM12 colon = test system: KM12 colon

Measured: growth

CCCCCN1C=C/C(=C\C(=O)N(C)c2ccc(OC(F)(F)F)cc2)c2ccccc21
inactive: SR leukemia 100% | RPMI-8226 leukemia 94.7% | OVCAR-8 ovarian 95.3% | OVCAR-5 ovarian 100% | OVCAR-4 ovarian 87.6% | SK-OV-3 ovarian 90.6% | IGROV1 ovarian 93.2% | OVCAR-3 ovarian 105% | HS 578T breast 90.5% | NCI/ADR-RES ovarian 105% | T-47D breast 88.3% | BT-549 breast 109% | MDA-MB-435 melanoma 105% | SW-620 colon 98.1% | MCF7 breast 88.7% | HCT-116 colon 74.3% | HCC-2998 colon 106% | KM12 colon 102%

Clc1ccc(-c2ccc(CNCC3CCNCC3)o2)c(-c2ccccc2)c1
inactive: SK-OV-3 ovarian 45.4%
active: SR leukemia -60.9% | RPMI-8226 leukemia -54.4% | OVCAR-8 ovarian -66.9% | OVCAR-5 ovarian -90.6% | OVCAR-4 ovarian -38.2% | IGROV1 ovarian -64% | OVCAR-3 ovarian -79.9% | HS 578T breast -49.8% | NCI/ADR-RES ovarian -32.5% | T-47D breast -75.2% | BT-549 breast -5.56% | MDA-MB-435 melanoma -92% | SW-620 colon -85.9% | MCF7 breast -73.9% | HCT-116 colon -87.2% | HCC-2998 colon -77.6% | KM12 colon -84.2%

COc1ccc(/C=C/c2nc(Nc3ccc(Cl)cc3)c3ccccc3n2)cc1
active: SR leukemia -3.22%
inactive: RPMI-8226 leukemia 52.9% | OVCAR-8 ovarian 61.4% | OVCAR-5 ovarian 73.2% | OVCAR-4 ovarian 60.2% | SK-OV-3 ovarian 83.6% | IGROV1 ovarian 75.9% | OVCAR-3 ovarian 67.2% | HS 578T breast 70.5% | NCI/ADR-RES ovarian 65.7% | T-47D breast 49.9% | BT-549 breast 93.4% | MDA-MB-435 melanoma 55.3% | SW-620 colon 48.7% | MCF7 breast 44% | HCT-116 colon 36.1% | HCC-2998 colon 63.9% | KM12 colon 48%

COc1ccc(/C=N/NC(=O)c2cnn3c2NC(c2ccccc2)C3)cc1OC (stereo not drawn)
inactive: SR leukemia 32.3% | RPMI-8226 leukemia 83.2% | OVCAR-8 ovarian 75.3% | OVCAR-5 ovarian 92.1% | OVCAR-4 ovarian 107% | SK-OV-3 ovarian 78.9% | IGROV1 ovarian 59.6% | OVCAR-3 ovarian 18% | HS 578T breast 68% | NCI/ADR-RES ovarian 85.5% | T-47D breast 56% | BT-549 breast 42.3% | SW-620 colon 44.4% | MCF7 breast 29.6% | HCT-116 colon 22% | HCC-2998 colon 67% | KM12 colon 44.6%
active: MDA-MB-435 melanoma 0.386%

CCOC(=O)Nc1ccc(-c2ccc3c(c2)NC(=O)/C3=C\c2ccc[nH]2)cc1
active: T-47D breast 6.7%
inactive: SR leukemia 19.3% | RPMI-8226 leukemia 100% | OVCAR-8 ovarian 105% | OVCAR-5 ovarian 72.8% | OVCAR-4 ovarian 45% | SK-OV-3 ovarian 91% | IGROV1 ovarian 94.1% | OVCAR-3 ovarian 106% | HS 578T breast 106% | NCI/ADR-RES ovarian 102% | BT-549 breast 56.4% | MDA-MB-435 melanoma 102% | SW-620 colon 113% | MCF7 breast 10% | HCT-116 colon 107% | HCC-2998 colon 85.8% | KM12 colon 63.6%

CCCOc1ccc(/C=N/Nc2cc(C)nc3ccc(Br)cc23)cc1
inactive: RPMI-8226 leukemia 58.9% | OVCAR-8 ovarian 88.2% | OVCAR-5 ovarian 111% | OVCAR-4 ovarian 88.1% | SK-OV-3 ovarian 90.9% | IGROV1 ovarian 90.4% | OVCAR-3 ovarian 99.8% | HS 578T breast 106% | NCI/ADR-RES ovarian 97.2% | T-47D breast 96.4% | BT-549 breast 99.3% | MDA-MB-435 melanoma 85.8% | MCF7 breast 37.3% | HCT-116 colon 26.6% | HCC-2998 colon 57.3% | KM12 colon 76.2%
active: SR leukemia -1.3% | SW-620 colon 6.14%

C=C1C(=O)O[C@H]2[C@H]1CC/C(COC(=O)NCc1c[nH]c3ccc(F)cc13)=C\CC[C@@]1(C)O[C@@H]21
active: RPMI-8226 leukemia -24.4% | OVCAR-8 ovarian 0.654% | OVCAR-5 ovarian -30.6% | IGROV1 ovarian -46.7% | OVCAR-3 ovarian -75.6% | T-47D breast -58.3% | BT-549 breast -51.6% | MDA-MB-435 melanoma -63.5% | SW-620 colon -72.4% | HCT-116 colon -86.7%
inactive: SR leukemia 13% | OVCAR-4 ovarian 11.9% | SK-OV-3 ovarian 93.7% | HS 578T breast 50% | NCI/ADR-RES ovarian 59.7% | MCF7 breast 22.4% | HCC-2998 colon 68.3% | KM12 colon 33.5%

COc1ccc2c(c1)oc1c(C)c3c(c(C)c12)C(=O)N(N)C3=O
inactive: SR leukemia 26.2% | RPMI-8226 leukemia 59.5% | OVCAR-8 ovarian 26.9% | OVCAR-5 ovarian 40.4% | SK-OV-3 ovarian 61.2% | IGROV1 ovarian 26.8% | OVCAR-3 ovarian 24.9% | HS 578T breast 19.1% | NCI/ADR-RES ovarian 28.6% | T-47D breast 44.3% | MDA-MB-435 melanoma 36.8% | SW-620 colon 29.4% | MCF7 breast 57.3% | HCC-2998 colon 64.6% | KM12 colon 22%
active: OVCAR-4 ovarian -20.8% | BT-549 breast -43.5% | HCT-116 colon -13%

C=C(C)[C@@H]1CC[C@]2(C(=O)N3CCN(C)CC3)CC[C@]3(C)[C@H](CC[C@@H]4[C@@]5(C)CC[C@H](OCCC#N)C(C)(C)[C@@H]5CC[C@]43C)[C@@H]12
active: SR leukemia 3.86% | OVCAR-8 ovarian 6.81% | SW-620 colon 7.33%
inactive: RPMI-8226 leukemia 29.7% | OVCAR-5 ovarian 129% | OVCAR-4 ovarian 48.8% | SK-OV-3 ovarian 109% | IGROV1 ovarian 98.2% | OVCAR-3 ovarian 103% | HS 578T breast 104% | NCI/ADR-RES ovarian 45.8% | T-47D breast 91.7% | BT-549 breast 107% | MDA-MB-435 melanoma 107% | MCF7 breast 77.7% | HCT-116 colon 44.4% | HCC-2998 colon 102% | KM12 colon 48.2%

Fc1ccc2c(-c3cncn3CCc3ccccc3)c[nH]c2c1
inactive: SR leukemia 96.3% | RPMI-8226 leukemia 72.7% | OVCAR-8 ovarian 97.7% | OVCAR-5 ovarian 92.9% | OVCAR-4 ovarian 60.7% | SK-OV-3 ovarian 97.6% | IGROV1 ovarian 77.4% | OVCAR-3 ovarian 85.7% | HS 578T breast 67.3% | NCI/ADR-RES ovarian 95.1% | T-47D breast 74.4% | BT-549 breast 105% | MDA-MB-435 melanoma 93.2% | SW-620 colon 90.8% | MCF7 breast 86.6% | HCT-116 colon 75.7% | HCC-2998 colon 102% | KM12 colon 97.9%

COc1cc(/C=N/NC(=O)c2cnn3c2NC(c2ccccc2)C3)ccc1OCc1ccccc1 (stereo not drawn)
active: SR leukemia 0.0936% | OVCAR-8 ovarian 2.7% | OVCAR-4 ovarian -21.9% | OVCAR-3 ovarian -63.4% | HS 578T breast -1.22% | T-47D breast 8.39% | BT-549 breast -6.73% | MDA-MB-435 melanoma -28.3% | SW-620 colon -1% | MCF7 breast 0.769% | HCT-116 colon -15.1% | KM12 colon 2.22%
inactive: RPMI-8226 leukemia 43.7% | OVCAR-5 ovarian 33.2% | SK-OV-3 ovarian 18.9% | IGROV1 ovarian 12.2% | NCI/ADR-RES ovarian 35% | HCC-2998 colon 32.8%

CC(C)N1C(=O)/C(=C2\SC(=S)N(C(C)C)C2=O)SC1=S
inactive: SR leukemia 109% | RPMI-8226 leukemia 92.9% | OVCAR-8 ovarian 96.5% | OVCAR-5 ovarian 88% | OVCAR-4 ovarian 89.6% | SK-OV-3 ovarian 113% | IGROV1 ovarian 94.4% | OVCAR-3 ovarian 98.4% | HS 578T breast 91.4% | NCI/ADR-RES ovarian 95.7% | T-47D breast 82.8% | BT-549 breast 98.7% | MDA-MB-435 melanoma 100% | SW-620 colon 94.9% | MCF7 breast 96.8% | HCT-116 colon 95% | HCC-2998 colon 98.3% | KM12 colon 99.9%

N#C/C(=C\c1ccc([N+](=O)[O-])s1)c1nc2cc(Cl)ccc2s1
inactive: OVCAR-5 ovarian 63.6% | OVCAR-4 ovarian 13.4% | SK-OV-3 ovarian 65.1% | OVCAR-3 ovarian 20.9% | HS 578T breast 77.6% | T-47D breast 58.7% | MDA-MB-435 melanoma 29.6% | HCC-2998 colon 14.9% | KM12 colon 81.4%
active: SR leukemia -0.613% | RPMI-8226 leukemia -13.4% | OVCAR-8 ovarian 3.27% | IGROV1 ovarian -16.2% | NCI/ADR-RES ovarian -5.71% | BT-549 breast -6.72% | SW-620 colon 1.39% | MCF7 breast 4.17% | HCT-116 colon -36.4%

O=c1[nH]nc(-c2ccccc2)c2sc3ncc(-c4ccc(Br)cc4)n3c12
active: OVCAR-3 ovarian 0.339% | MDA-MB-435 melanoma -25.7%
inactive: SR leukemia 26.1% | RPMI-8226 leukemia 12.4% | OVCAR-8 ovarian 46.5% | OVCAR-5 ovarian 90.4% | OVCAR-4 ovarian 85.5% | SK-OV-3 ovarian 70.6% | IGROV1 ovarian 40.4% | HS 578T breast 32.4% | NCI/ADR-RES ovarian 98.2% | T-47D breast 43.1% | BT-549 breast 52.1% | SW-620 colon 35% | MCF7 breast 28.9% | HCT-116 colon 16.6% | HCC-2998 colon 89.8% | KM12 colon 33.9%

O=C(CNCCN1CCOCC1)N1c2cccc3cccc(c23)N(C(=O)CNCCN2CCOCC2)C1c1cn(-c2ccccc2)nc1-c1cccc([N+](=O)[O-])c1
inactive: RPMI-8226 leukemia 44.8% | OVCAR-8 ovarian 88.3% | OVCAR-5 ovarian 107% | OVCAR-4 ovarian 90.7% | SK-OV-3 ovarian 109% | IGROV1 ovarian 74.3% | OVCAR-3 ovarian 93.6% | HS 578T breast 69.1% | NCI/ADR-RES ovarian 87.7% | T-47D breast 77.6% | BT-549 breast 89.7% | MDA-MB-435 melanoma 80.1% | SW-620 colon 83.2% | MCF7 breast 36.9% | HCT-116 colon 50.7% | HCC-2998 colon 35.4% | KM12 colon 98.8%
active: SR leukemia -19.4%

CCc1c(Cl)nc(N)nc1Nc1ccc(C)c(C)c1
inactive: SR leukemia 73% | RPMI-8226 leukemia 104% | OVCAR-8 ovarian 102% | OVCAR-5 ovarian 110% | OVCAR-4 ovarian 98% | SK-OV-3 ovarian 109% | IGROV1 ovarian 97.4% | OVCAR-3 ovarian 116% | HS 578T breast 97.9% | NCI/ADR-RES ovarian 99.2% | T-47D breast 91.2% | BT-549 breast 106% | MDA-MB-435 melanoma 99.6% | SW-620 colon 102% | MCF7 breast 83.1% | HCT-116 colon 76% | HCC-2998 colon 101% | KM12 colon 99.2%
